What all share (experiment): NCI-60 one-dose screen, 48 h (100 = growth as untreated, 0 = no growth, -100 = all killed)
For one test, the system named is HT29 colon. As to conditions: 10 µM unless noted.
A further test deals with SNB-75 CNS. As to conditions: 10 µM unless noted.
The next test relates to SNB-19 CNS. Conditions: 10 µM unless noted.
Another test concerns U251 CNS. Conditions: 10 µM unless noted.
A further test concerns PC-3 prostate. As to conditions: 10 µM unless noted.
Another test deals with SK-MEL-5 melanoma. Conditions: 10 µM unless noted.
Another test has as its system UACC-62 melanoma. As to conditions: 10 µM unless noted.
The subject of the next test is LOX IMVI melanoma. As to conditions: 10 µM unless noted.
The subject of the next test is SK-MEL-28 melanoma. As to conditions: 10 µM.
A further test concerns SK-MEL-2 melanoma. Conditions: 10 µM unless noted.
In the next test the test system is EKVX NSCLC. As to conditions: 10 µM unless noted.
A further test deals with SN12C renal. As to conditions: 10 µM unless noted.
In another test the test system is TK-10 renal. As to conditions: 10 µM unless noted.
A further test has as its system ACHN renal. As to conditions: 10 µM unless noted.
A further test concerns CAKI-1 renal. Conditions: 10 µM unless noted.
The next test has as its system A498 renal. As to conditions: 10 µM unless noted.
Another test concerns CCRF-CEM leukemia. Conditions: 10 µM unless noted.
In the next test the test system is MOLT-4 leukemia. As to conditions: 10 µM unless noted.
The test system of a further test is SR leukemia. Conditions: 10 µM unless noted.
The next test concerns UO-31 renal. Conditions: 10 µM unless noted.

Compounds without any hit were thinned out: in the full panel of roughly 83,000, 20% have a hit.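 Single-dose data. Exposure time 48 hours. Values below 10 considered active.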 Values without a mark were called inactive. Activity calls are given as the source filed them.

Growth data for eight compounds are collected here from PubChem BioAssay (NCI).

On to `O=C1C(Cl)=C(NCc2ccco2)C(=O)c2ccccc21`, for which the growth in the test on HT29 colon was 67.9%; in the test with SNB-75 CNS, 87.1%; with SNB-19 CNS it was 98.8%; in the test with U251 CNS, 70.2%; in the test with PC-3 prostate it was 82.7%; in the test with SK-MEL-5 melanoma, -75.6% (active). For the same compound, the growth in the test with UACC-62 melanoma was 76%; in the test on LOX IMVI melanoma, 16.2%; in the test on SK-MEL-28 melanoma it was 106%; in the test with SK-MEL-2 melanoma, 93.4%; in the test on EKVX NSCLC, 110%; in the test on SN12C renal, 90.1%. Also, the growth in the test on TK-10 renal was 110%; in the test with ACHN renal it was 93.8%; with CAKI-1 renal it was 93.9%; in the test with A498 renal, 89.8%; with CCRF-CEM leukemia, 24.4%; with MOLT-4 leukemia, 91.1%. Further, in the test with SR leukemia, the growth is 63.9%.

Take `Cc1cccc2c(=O)c3c(sc12)c(NCCN)nc1ccccc13`: the growth is -54.9% (active) with HT29 colon; 15.2% in the test on SNB-75 CNS; -2.48% (active) in the test on SNB-19 CNS; -77.2% (active) in the test on U251 CNS; -42.9% (active) in the test on PC-3 prostate; -22.9% (active) with SK-MEL-5 melanoma. Also, the growth with UACC-62 melanoma was -86.6% (active); in the test on LOX IMVI melanoma, -92.9% (active); in the test on SK-MEL-28 melanoma, -86.1% (active); in the test with SK-MEL-2 melanoma, -34.9% (active); in the test on EKVX NSCLC, -0.232% (active); with SN12C renal, -75.8% (active). Besides, the growth in the test with UO-31 renal was -77.1% (active); in the test on TK-10 renal it was -73.7% (active); with ACHN renal it was -97.6% (active); in the test with CAKI-1 renal it was -58.4% (active); in the test on CCRF-CEM leukemia, -34.5% (active); with MOLT-4 leukemia, -59% (active). In addition, in the test with SR leukemia, the growth was -28.3% (active).

`O=C1NC(=S)NC(=O)C1=Cc1cn(Cc2cn(Cc3cccc4ccccc34)nn2)c2ccccc12`: the growth in the test on HT29 colon is 114%; in the test with SNB-75 CNS, 79.4%; in the test on SNB-19 CNS, 97.9%; in the test on U251 CNS, 102%; in the test on PC-3 prostate, 93.9%; in the test with SK-MEL-5 melanoma it was 93.9%. For the same compound, the growth in the test on UACC-62 melanoma was 88.3%; with LOX IMVI melanoma, 91.1%; in the test with SK-MEL-28 melanoma, 103%; with SK-MEL-2 melanoma, 114%; in the test on EKVX NSCLC it was 96.4%; in the test on SN12C renal it was 94.4%. In addition, the growth in the test with TK-10 renal is 134%; with ACHN renal, 96%; in the test on CAKI-1 renal, 80.3%; with A498 renal, 83.7%; with CCRF-CEM leukemia, 98.7%; with MOLT-4 leukemia it was 96.2%.

Turning to `CC/C(=C(\CC)c1ccc(OCC[N+](C)(C)C)cc1)c1ccc(OC)cc1`, the growth in the test on HT29 colon is 39.5%; in the test with SNB-75 CNS it was 31.2%; in the test on SNB-19 CNS, 27.1%; with U251 CNS, 21.6%; with PC-3 prostate, 41.6%; with SK-MEL-5 melanoma, 44.1%. Moreover, the growth in the test on UACC-62 melanoma was 42.2%; in the test on LOX IMVI melanoma, 73.2%; with SK-MEL-28 melanoma it was 76.7%; in the test on SK-MEL-2 melanoma, 98.8%; with EKVX NSCLC, 95.6%; with SN12C renal, 51.1%. Further, the growth in the test with UO-31 renal was 98.2%; in the test on ACHN renal, 98%; with CAKI-1 renal, 104%; in the test on A498 renal, 53%; with CCRF-CEM leukemia, 60.1%; in the test on MOLT-4 leukemia it was 65%. In addition, in the test with SR leukemia, the growth is 69.3%.

Turning to `CN(O)c1nc(N(C)O)nc(N2CCOCC2)n1`, the growth in the test with HT29 colon was 23.7%; in the test with SNB-75 CNS it was 29.2%; in the test on SNB-19 CNS, 32.8%; in the test on U251 CNS, 31.5%; in the test with PC-3 prostate it was 58.9%; with SK-MEL-5 melanoma, 34.2%. In addition, the growth was 29.1% with UACC-62 melanoma; 25.4% in the test on LOX IMVI melanoma; 61.1% in the test with SK-MEL-28 melanoma; 62.6% in the test on SK-MEL-2 melanoma; 5.22% (active) in the test on EKVX NSCLC; 53.7% with SN12C renal. The growth was 12.7% with UO-31 renal; 16.3% with TK-10 renal; 17.5% in the test with ACHN renal; -11.2% (active) in the test with CAKI-1 renal; 5.09% (active) with CCRF-CEM leukemia; 22.1% with MOLT-4 leukemia. For the same compound, the growth in the test on SR leukemia is 55.6%.

For `O=C1Nc2ccccc2/C1=C/c1ccc[nH]1`, the growth in the test with HT29 colon was 110%; in the test with SNB-75 CNS, 105%; with SNB-19 CNS, 90.3%; in the test on U251 CNS, 83%; in the test on PC-3 prostate it was 106%; with SK-MEL-5 melanoma, 58.7%. For the same compound, the growth with UACC-62 melanoma was 97.7%; with LOX IMVI melanoma, 98.8%; in the test with SK-MEL-28 melanoma, 114%; with SK-MEL-2 melanoma, 103%; in the test with EKVX NSCLC, 32.8%; in the test on SN12C renal, 92.7%. Further, the growth in the test with UO-31 renal is 61.9%; with ACHN renal it was 84%; in the test with CAKI-1 renal, 77.4%; with A498 renal, 88.5%; with CCRF-CEM leukemia it was 109%; in the test on MOLT-4 leukemia, 101%. The growth with SR leukemia is 71.7%.

As for `COc1ccc(OC)c(NC(=O)/C(C#N)=C/c2ccco2)c1`, the growth in the test with HT29 colon is 91.8%; with SNB-75 CNS it was 82.2%; in the test with SNB-19 CNS it was 93.8%; in the test with U251 CNS, 94.2%; in the test on PC-3 prostate, 89.7%; with SK-MEL-5 melanoma, 102%. Also, the growth was 86.5% in the test with UACC-62 melanoma; 98.2% in the test on LOX IMVI melanoma; 104% in the test on SK-MEL-28 melanoma; 87.1% with SK-MEL-2 melanoma; 94% in the test on EKVX NSCLC; 101% in the test with SN12C renal. The growth was 67.8% in the test with UO-31 renal; 114% with TK-10 renal; 93.6% with ACHN renal; 90.4% in the test on CAKI-1 renal; 78.7% in the test with MOLT-4 leukemia; 74.3% with SR leukemia.

Take `O=c1c(-c2nc3ccccc3[nH]2)cc2ccccc2n1Cc1cn(Cc2ccc(N3CCOCC3)cc2)nn1`: the growth in the test on HT29 colon is 56.3%; in the test with SNB-75 CNS, 5.39% (active); in the test with SNB-19 CNS, 48%; in the test on U251 CNS, 64.3%; with PC-3 prostate, 65.9%; in the test on SK-MEL-5 melanoma, 71.9%. The growth was 79.2% in the test on UACC-62 melanoma; 78.7% in the test on LOX IMVI melanoma; 76.2% with SK-MEL-28 melanoma; 86.9% in the test with SK-MEL-2 melanoma; 89.7% in the test on EKVX NSCLC; 49.7% with SN12C renal. Moreover, the growth with UO-31 renal was 74.8%; with ACHN renal, 35.7%; in the test on CAKI-1 renal it was 77.3%; with A498 renal, 92.4%; with CCRF-CEM leukemia it was 110%; in the test with MOLT-4 leukemia, 99%. For the same compound, in the test with SR leukemia, the growth is 71.7%.
